# Most compounds without a hit are left out; they make up all but 2.5% or so of the library.
# rCAG binder = binds r(CAG) RNA repeats; r(CAG) RNA repeat, TO-PRO-1 dye displacement fluorescence; inhibition, % at 3 µM; actives 1.3% (n = 370,000);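 active means inhibition above the plate cutoff, the mean of all test compounds on that plate plus 3 SD, cut at about 35% in these data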;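 further: 0% = DMSO alone and 100% = 100 µM mitoxantrone as full dye displacement; higher means more dye released from RNA so lower well fluorescence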
# ABCB6 inh 2 = blocks the human ABCB6 transporter; Q9NP58; K562-ABCB6 porphyrin accumulation, flow cytometry, 1 h; active compounds read low; fluorescence ratio to DMSO, % at 10 µM; actives 0.19% (n = 360,000);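 active means fluorescence ratio to DMSO below 75%, the collection mean minus 3 SD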;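 further: signal is porphyrin accumulated inside mitochondria; 100% equals median channel fluorescence of DMSO control wells; lower ratio means ABCB6 inhibition with less porphyrin fluorescence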
# Target sequence (Q9NP58 whole entry, looked up): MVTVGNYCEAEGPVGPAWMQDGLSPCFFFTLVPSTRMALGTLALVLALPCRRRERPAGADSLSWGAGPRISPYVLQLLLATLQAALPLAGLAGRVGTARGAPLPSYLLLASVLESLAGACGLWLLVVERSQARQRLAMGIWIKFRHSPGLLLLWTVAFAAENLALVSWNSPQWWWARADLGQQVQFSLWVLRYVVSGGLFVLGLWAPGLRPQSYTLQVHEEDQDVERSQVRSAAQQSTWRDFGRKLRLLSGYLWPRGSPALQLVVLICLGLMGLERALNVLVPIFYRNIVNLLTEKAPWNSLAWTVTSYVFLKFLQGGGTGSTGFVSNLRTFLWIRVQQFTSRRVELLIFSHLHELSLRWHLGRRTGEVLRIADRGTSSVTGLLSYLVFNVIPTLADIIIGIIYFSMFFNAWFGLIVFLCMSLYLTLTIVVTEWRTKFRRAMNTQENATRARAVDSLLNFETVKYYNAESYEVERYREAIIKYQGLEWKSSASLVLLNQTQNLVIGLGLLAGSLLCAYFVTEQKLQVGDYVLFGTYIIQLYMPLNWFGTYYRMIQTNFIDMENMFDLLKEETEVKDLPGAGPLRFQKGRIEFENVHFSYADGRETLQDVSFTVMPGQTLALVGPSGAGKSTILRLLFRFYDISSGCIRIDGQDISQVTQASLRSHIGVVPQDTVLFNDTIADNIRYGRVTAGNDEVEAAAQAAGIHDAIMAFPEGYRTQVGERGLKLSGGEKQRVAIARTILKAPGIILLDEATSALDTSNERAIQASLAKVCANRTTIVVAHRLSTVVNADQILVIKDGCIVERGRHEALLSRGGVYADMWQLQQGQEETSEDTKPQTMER
# Exocytosis inh = blocks lytic granule exocytosis | AID 651702 | actives 0.66% (n = 360,000) | TALL-104 LAMP-1 surface exposure, flow cytometry; cells stimulated with thapsigargin and PMA | inhibition, % at 10 µM;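 active means inhibition above about 55%, limit read from the data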
# PG9 Ab binder = binds the HIV-1 gp120 antibody PG9; TR-FRET gp120-PG9 antibody binding; inhibition, % at 6.7 µM; actives 0.43% (n = 360,000); in the data active means inhibition above about 8.5%
# rCAG bind conf = r(CAG) RNA repeat binding, confirmation | shares compounds with rCAG binder | TO-PRO-1 dye displacement fluorescence | inhibition, % at 3 µM | actives 70% (n = 4,300) | AID 652065;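 active means inhibition above a per-plate cutoff, the mean inhibition of sample wells plus 3 SD, cut at about 35% in these data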;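 further: loss of TO-PRO-1 fluorescence as compound displaces dye from 1x1 AA loop RNA; 0% = DMSO only wells and 100% = 100 µM mitoxantrone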
# DNA CAG counter = disrupts DNA CAG TO-PRO-1 complex, flagging rCAG hits. AID 652068. inhibition, % at 3 µM. d(CAG) DNA oligo TO-PRO-1 dye displacement, fluorescence. shares compounds with rCAG binder. actives 94% (n = 4,300);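 active means inhibition above its plate's cutoff, the mean test-well inhibition plus 3 SD, cut at about 4.8% in these data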;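 further: 0% = DNA dye mix with DMSO and 100% = 100 µM mitoxantrone; hits displace the dye from DNA and so lower well fluorescence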
# An asterisk follows results filed as active; nt = no result given.
SMILES,rCAG binder,ABCB6 inh 2,Exocytosis inh,PG9 Ab binder,rCAG bind conf,DNA CAG counter
CCCc1nnc(NC(=O)CCC(=O)N2CCN(Cc3cc(Cl)ccc3OC)CC2)s1,-4,94,-4,-2,nt,nt
Cc1cc(N2CCNC[C@H]2C)ccc1N1CCN(Cc2ccccc2)[C@H](C)C1,6,nt,nt,-3,nt,nt
CN(C)c1cccc(C(=O)NCCCSc2ccccc2)c1,-5,101,2,-4,nt,nt
Cc1ccc(S(=O)(=O)Oc2ccccc2/C=C2/SC(=O)NC2=O)cc1,44*,101,1,0,36*,7.0*
Cc1nc2c(C(=O)NCCC(C)C)c[nH]n2c(=O)c1Cl,37*,101,2,-3,36*,8.2*
O=C(CCN1Cc2ccccc2C1)c1ccc2c(c1)OCCO2,-6,107,40,1,nt,nt
CNc1ccc(Br)cc(C(=O)/C=C/c2cccc(OC)c2OC)c1=O,35*,109,0,-5,28,11*
N=C1/C(=C\c2ccc(SCc3ccccc3)o2)C(=O)N=C2SC=NN12,29,107,17,-1,nt,nt
Nc1nc(CCl)nc(Nc2ccc3ccccc3c2)n1,4,96,40,0,nt,nt
Nc1nn2c(-c3ccccc3)cc(=O)[nH]c2c1N=Nc1ccc(Br)cc1,35*,117,7,-2,80*,40*
CC(/C=C/c1ccc(N(C)C)cc1)=N/N=C1/NC(=O)CC(C(=O)Nc2ccc(Cl)cc2)S1 (stereo unspecified),41*,117,6,-2,41*,14*
O=C1CS/C(=N/N=C/c2ccc(OS(=O)(=O)c3ccccc3)cc2)N1,40*,100,-3,0,38*,9.7*
COCc1[nH]nc2c1C(c1ccc(C)cc1)NC2=O (stereo unspecified),3,nt,nt,4,nt,nt
CCC(C)(C)c1ccc(Oc2cccc(C(=O)O)c2)cc1,39*,99,7,-1,29,3
CC(C)C(N)c1csc(NC(=O)Nc2ccccc2C(C)(C)C)n1 (stereo unspecified),14,99,-8,1,nt,nt
Cc1cc(NC(=O)CSc2nc3[nH]c(=O)cc(O)c3s2)ccc1Br,24,100,-1,0,nt,nt
COCCCNC(=O)C[C@H]1C[C@@]2(C(=O)OC)C(=C[C@H](C3CCCC3)O[C@@H]2C)N(Cc2ccco2)C1=O,-1,nt,nt,nt,nt,nt
O=C1NC(=Nc2ccccc2)S/C1=C\C=C\c1ccco1,69*,99,-2,-3,62*,30*
O=C(Cn1cc(COc2ccc(-n3cccc3)cc2)nn1)NS(=O)(=O)c1ccccc1C(F)(F)F,64*,82,-10,0,65*,18*
Nc1nc2c(ncn2[C@@H]2O[C@H](C(=O)N[C@H](Cc3ccccc3)C(=O)NCCCc3ccccc3)[C@@H](O)[C@H]2O)c(=O)[nH]1,11,nt,nt,-3,nt,nt
Cc1ccccc1COC(=O)CCCC1=NS(=O)(=O)c2ccccc2N1,3,100,1,-1,nt,nt
O=C(O)CN1C(=O)/C(=C2\SC(=S)N(C(Cc3ccccc3)C(=O)O)C2=O)c2ccccc21 (stereo unspecified),69*,94,-4,-5,47*,12*
COC(=O)[C@H](Cc1c[nH]c2ccccc12)NC(=O)NCc1ccc(OC)cc1,2,96,-11,-1,nt,nt
CCN(CC)S(=O)(=O)c1ccc2oc(C(=O)O)c(C)c2c1,-2,108,5,0,nt,nt
C/C(=N\NC(=O)c1ccccc1)c1cc2cc([N+](=O)[O-])ccc2oc1=O,50*,97,0,0,44*,15*
SMILES,rCAG binder,ABCB6 inh 2,Exocytosis inh,PG9 Ab binder,rCAG bind conf,DNA CAG counter
CC(C)C(Sc1nc(-c2ccccc2)cc(-c2ccccc2)c1C#N)C(=O)O (stereo unspecified),83*,99,0,-1,86*,51*
CCC(Sc1nc2ccsc2c(=O)n1Cc1ccc(C(=O)O)cc1)C(=O)Nc1cc(Cl)ccc1C (stereo unspecified),14,101,4,-1,nt,nt
COc1ccc(C2Nc3ccccc3NC3=C2C(=O)CC(C)(C)C3)cc1OC (stereo unspecified),-2,99,4,-2,nt,nt
COc1cc(/C=C2/SC(=O)NC2=O)ccc1OCc1ccccc1,59*,102,12,-1,51*,13*
COC(=O)C1(C(=O)OC)C[C@H](/C=C/c2ccccc2)N(Cc2ccccc2OC)[C@@H]1c1ccc(F)cc1,8,nt,-9,1,nt,nt
N=C1S/C(=C\c2ccco2)C(=O)N1c1ccc2c(c1)OCO2,38*,100,-3,-4,26,12*
O=C(O)c1ccccc1N/N=C/c1cc(Br)cc(Br)c1O,45*,102,-2,-1,92*,75*
COc1ccc(/C=C2\SC(=S)N(Cc3cccnc3)C2=O)cc1C,0,93,-1,2,nt,nt
O=C(NCc1ccccc1)c1ccc2c(=O)n3c(nc2c1)CCCCC3,-1,98,-10,0,nt,nt
O=C(N/N=C/c1cc([N+](=O)[O-])cc([N+](=O)[O-])c1O)C(O)(c1ccccc1)c1ccccc1,68*,96,8,0,71*,30*
O=C(OCC(=O)N1CCC(Cc2ccccc2)CC1)c1ccc(O)cc1,3,94,2,-1,nt,nt
COc1ccc2c(c1)c1ccc3c(c1n2C)C(=O)C=CC3=O,54*,96,-20,4,11,8.3*
O=C(NC(=S)Nc1ccc(S(=O)(=O)Nc2nccs2)cc1)c1ccc(F)c(F)c1,63*,111,13,-2,40*,12*
CC(C)NC(=O)c1sc(=S)n2c1[nH]c(=O)c1ccc(C(=O)NCCc3ccc(Cl)cc3)cc12,4,102,0,-3,nt,nt
COC(=O)c1cc(=O)n(-c2ccc(C(F)(F)F)cc2)[nH]1,61*,105,-1,-2,5,3
C#CCN1C(=O)[C@]2(OCCC=C[C@H]2C)c2cc(OC)ccc21,0,nt,nt,0,nt,nt
CC1(C(=O)NS(=O)(=O)c2cccc(Cl)c2)CCN1C(=O)CCc1ccc(Cl)cc1Cl (stereo unspecified),54*,96,0,1,52*,16*
CCCCc1c(O)nc(SCC(=O)Nc2cccc3ccccc23)n(-c2ccccc2OC)c1=O,35*,97,3,1,27,7.8*
COc1ccc(-c2cc(C(F)F)n3ncc(C(=O)NCC4CCCO4)c3n2)cc1 (stereo unspecified),-2,108,-3,3,nt,nt
CSc1nnc(C)c(=O)n1COC(=O)c1ccc(S(=O)(=O)N2CCCC2)cc1,0,98,6,-1,nt,nt

# Source: PubChem BioAssay (several laboratories)
